One experiment relates to Es-2. Kind of experiment: Primary qHTS to identify gynecologic anti-cancer compounds using libraries of approved drugs and bioactive compounds (AID 1345084). Also: nearly all actives have a fitted effect of over 55% in size. Also: potency is read from the fitted curve at half-maximal effect. As to activity change, negative = cytotoxicity: % is scaled to controls: 0 for no effect and ±100 for the full control effect. Conditions: Gynecologic cancer cell panel viability, ATPlite luminescence, 48 h; series mostly up to 57.5 µM. Put shortly: (§1)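 Cell viability after 48 h drug treatment, ATPlite luminescence readout; five doses.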
Background: Quantitative high-throughput screening tests each substance at several concentrations.

For the next experiment, the system named is HeLa. Described as above. Conditions: Gynecologic cancer cell panel viability, ATPlite luminescence, 48 h; series mostly up to 57.5 µM. Put shortly:
as §1
(In general: In ATP-based viability assays light output follows the ATP content of the culture.)

The next experiment relates to Hek293T. The description is as above. Conditions: Gynecologic cancer cell panel viability, ATPlite luminescence, 48 h, control line for the selectivity index; series mostly up to 57.5 µM. Put shortly:
as §1

The subject of a further experiment is JEG-3. The experiment is described as above. Conditions: Gynecologic cancer cell panel viability, ATPlite luminescence, 48 h; series mostly up to 57.5 µM. A digest of the protocol: as §1
The next experiment concerns OV90. Described as above. Conditions: Gynecologic cancer cell panel viability, ATPlite luminescence, 48 h; series mostly up to 57.5 µM. A digest of the protocol:
as §1

The next experiment deals with PA-1. The description is as above. Conditions: Gynecologic cancer cell panel viability, ATPlite luminescence, 48 h; series mostly up to 57.5 µM. A digest of the protocol:
as §1

The subject of another experiment is SKOV3. The experiment is described as above. Conditions: Gynecologic cancer cell panel viability, ATPlite luminescence, 48 h; series mostly up to 57.5 µM. Put shortly: as §1
A further experiment concerns Tov112D. The description is as above. Conditions: Gynecologic cancer cell panel viability, ATPlite luminescence, 48 h; series mostly up to 57.5 µM. Put shortly: as §1
Experiment [1] is described as follows: Drug repurposing screens with cells derived from glioblastoma tumor samples (AID 1345199). Also: nearly all actives have a fitted effect of over 40% in size. Also: potency is read from the fitted curve at half-maximal effect. As to activity, negative = cell killing: % is scaled to controls: 0 for no effect and ±100 for the full control effect. Conditions: GBM patient neurospheres viability, ATP luminescence, 48 h. A digest of the protocol:
(§2)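 Primary testing used CD133+ neurospheres from four GBM patients, seven concentrations, 48 h exposure and ATP-based viability; confirmation added three slower-growing patient lines.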

The next experiment deals with Tov-21-G. Kind of experiment: Primary qHTS to identify gynecologic anti-cancer compounds using libraries of approved drugs and bioactive compounds (AID 1345084). Also: nearly all actives have a fitted effect of over 55% in size. Also: potency is read from the fitted curve at half-maximal effect. As to activity change, negative = cytotoxicity: % is scaled to controls: 0 for no effect and ±100 for the full control effect. Conditions: Gynecologic cancer cell panel viability, ATPlite luminescence, 48 h; series mostly up to 57.5 µM. Put shortly:
as §1

The next experiment deals with astro. Kind of experiment: Drug repurposing screens with cells derived from glioblastoma tumor samples (AID 1345199). Also: nearly all actives have a fitted effect of over 40% in size. Also: potency is read from the fitted curve at half-maximal effect. As to activity, negative = cell killing: % is scaled to controls: 0 for no effect and ±100 for the full control effect. Conditions: viability, ATP luminescence, 48 h; series mostly up to 45.9 µM. A digest of the protocol: as §2
The nature of experiment [2]: qHTS assay to identify inhibitors of the type 1 interferon - major histocompatibility complex class I in skeletal muscle: Counter screen cell viability and HiBit confirmation (AID 1347412). Also: % is scaled to controls: 0 for no effect and ±100 for the full control effect; nearly all actives have a fitted effect of over 60% in size. Conditions: iHSKM muscle cells + IFN-b, HiBiT or CellTiter-Glo, 24 h; Potency: HiBiT unless noted; Viability, at 45.9 µM (top of the series). Put shortly:
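Duplicate plates, pinned identically: one read for HiBiT-tagged endogenous HLA-B luminescence, the other for ATP-content viability via CellTiter Glo. Cells were genome-engineered human myoblasts given 4 ng/ml IFN-b; compounds 12-pt, 1:3 from 46 uM final; 24 hr exposure.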

Experiment [3] deals with Nuclear receptor subfamily 1 group I member 2 (Rattus norvegicus) (UniProt Q9R1A7). The experiment can be described thus: qHTS assay for small molecule activators of the rat pregnane X receptor (rPXR) signaling pathway (AID 651751; call rule not given here; also: 0% is about no effect). Conditions: rPXR reporter cells, luciferase (One-Glo), 24 h.
Experiment [4] is described as follows: qHTS assay for small molecule activators of the human pregnane X receptor (PXR) signaling pathway (AID 720659; call rule not given here; also: 0% is about no effect).
The mark [5] stands for this setting: at 45.9 µM (top of the series), tumour line B.
Setting [6] is: at 45.9 µM (top of the series), tumour line D.
[7] abbreviates: at 46.1 µM (top of the series), tumour line C.
Where [8] appears, read: at 21.2 µM (top of the series), tumour line B.
Where [9] appears, read: at 21.2 µM (top of the series), tumour line D.

Structures are written as SMILES. “And” between values parts separate entries of the source, which are not always exact repeats. Identical values can stand only once. Values without a mark were called inactive. Records with an inconclusive call do not appear. The source made the active and inactive calls. Unless noted, calls follow the shape of the dose curve; as a rule, active = well fitted curve in the direction sought with a large enough effect; inconclusive = small, poorly fitted or top-dose-only effect, or another doubt; inactive = no such curve, though single readings can be large; an effect the other way counts as inactive or inconclusive.

Nuclear receptor subfamily 1 group I member 2 (Rattus norvegicus), sequence (Q9R1A7 whole entry, looked up): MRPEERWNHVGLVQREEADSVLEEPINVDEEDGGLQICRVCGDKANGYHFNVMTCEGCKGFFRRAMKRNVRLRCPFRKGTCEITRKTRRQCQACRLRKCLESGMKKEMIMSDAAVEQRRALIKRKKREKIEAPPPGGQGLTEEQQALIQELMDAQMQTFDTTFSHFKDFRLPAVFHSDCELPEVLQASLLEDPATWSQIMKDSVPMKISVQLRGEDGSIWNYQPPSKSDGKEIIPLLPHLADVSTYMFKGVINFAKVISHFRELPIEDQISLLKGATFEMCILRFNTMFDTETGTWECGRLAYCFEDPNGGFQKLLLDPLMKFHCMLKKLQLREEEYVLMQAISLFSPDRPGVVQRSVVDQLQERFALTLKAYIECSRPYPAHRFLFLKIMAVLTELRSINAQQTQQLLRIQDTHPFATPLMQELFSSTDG

In the case of `CC(CCc1ccccc1)NCC(O)c1ccc(O)c(C(N)=O)c1` (stereo not drawn), the Potency entry in the experiment with Es-2, in the experiment on HeLa, in the experiment with Hek293T, in the experiment on JEG-3, in the experiment on OV90 and with PA-1 was “inactive” in each case. Also, the Potency entry in the experiment with SKOV3 and with Tov112D was “inactive” each time. For the same compound, the results for the activity, negative = cell killing in [1] (setting [5]), in [1] (setting [6]) and in experiment [1] (setting [7]) were -24.2%, -11.2% and -24%, respectively.
In the case of `CC(=O)OCC(=O)[C@@]1(OC(C)=O)[C@@H](C)C[C@H]2[C@@H]3C[C@H](F)C4=CC(=O)C=C[C@]4(C)[C@@]3(F)[C@@H](O)C[C@@]21C`, the Potency entry in the experiment on Es-2, in the experiment with HeLa, with Hek293T, in the experiment on JEG-3, with OV90 and in the experiment on PA-1 was “inactive” each time. Besides, the Potency result (in the experiment on SKOV3; in the experiment on Tov-21-G; in the experiment on Tov112D; with astro; in [2]) was “inactive” each time. Moreover, the figures for the activity, negative = cell killing in experiment [1] (setting [5]), in experiment [1] (setting [6]) and in experiment [1] (setting [7]) were -11.4%, 4.06% and -10.3%, respectively.
Regarding `CCCCC1=NC2(CCCC2)C(=O)N1Cc1ccc(-c2ccccc2-c2nn[nH]n2)cc1`, the Potency entry in the experiment on Es-2, with HeLa, in the experiment with Hek293T, in the experiment on JEG-3, with OV90 and with PA-1 was “inactive” throughout. Besides, the Potency entry in the experiment with Tov-21-G and with Tov112D was “inactive” in each case. Also, the activity, negative = cell killing in experiment [1] (setting [5]) was -9.67%; in experiment [1] (setting [6]), -0.133%; in experiment [1] (at 46 µM (top of the series), tumour line A), -12.9%; in [1] (setting [7]), 8.98%.
In the case of `CC(Cc1cccc(C(F)(F)F)c1)NCCOC(=O)c1ccccc1` (stereo not drawn), the Potency result in the experiment with Es-2, in the experiment on HeLa, in the experiment with Hek293T, in the experiment with JEG-3, in the experiment on OV90 and in the experiment with PA-1 was “inactive” each time. Besides, the Potency entry in the experiment with SKOV3, in the experiment with Tov-21-G, in the experiment with Tov112D and with astro was “inactive” in each case.
On to `Cc1ccc(O)c2ncccc12`, for which the Potency entry in the experiment with Es-2, in the experiment on HeLa, with Hek293T, with JEG-3, with OV90 and in the experiment on PA-1 was “inactive” throughout. In addition, the Potency entry in the experiment on SKOV3, in the experiment with Tov-21-G, in the experiment on Tov112D and in the experiment on astro was “inactive” each time.
For the compound `C[C@]12CC[C@H]3[C@@H](CCC4=CC(=O)CC[C@@]43C)[C@@H]1CC[C@@H]2C(=O)CO`, the Potency entry in the experiment on Es-2, in the experiment with Hek293T, in the experiment with JEG-3, in the experiment with OV90, in the experiment with Tov-21-G and in the experiment on Tov112D was “inactive” in each case. Also, the Potency entry in the experiment with astro was “inactive”. Also, the values for the Potency in the experiment with HeLa and with PA-1 were 3.55 µM (active) and 22.4 µM (active), respectively. Besides, the figures for the activity, negative = cell killing in experiment [1] (setting [8]) and in experiment [1] (setting [9]) were -21.2% and -27.5%, respectively.
For `O=c1[nH]c(=O)n([C@H]2CCCO2)cc1F`, the Potency entry in the experiment on Es-2, in the experiment on HeLa, in the experiment with Hek293T, in the experiment on JEG-3, in the experiment on OV90 and in the experiment on PA-1 was “inactive” in each case. The Potency result with Tov-21-G and in the experiment on Tov112D was “inactive” throughout.
In the case of `NC[C@H]1O[C@H](O[C@H]2[C@H](O[C@@H]3O[C@H](CO)[C@@H](O)[C@H]3O)C(O)[C@H](N)C[C@@H]2N)[C@H](N)[C@@H](O)[C@@H]1O` (stereo partly drawn), the activity change, negative = cytotoxicity with Es-2 was -3.21% [at 11.6 µM]; with HeLa, 8.62% [at 11.6 µM]; in the experiment on Hek293T, -5.51% [at 11.6 µM]; in the experiment on JEG-3, -0.299% [at 11.6 µM]; in the experiment with OV90, 0.648% [at 11.6 µM]; in the experiment on PA-1, 6.06% [at 11.6 µM]. Moreover, the activity change, negative = cytotoxicity with SKOV3 is -1.1% [at 11.6 µM]; with Tov-21-G it was 9.27% [at 11.6 µM]; in the experiment on Tov112D, 13.5% [at 11.6 µM]. The activity, negative = cell killing in [1] (setting [8]) was -5.37%; in experiment [1] (setting [9]) it was 0.454%. Besides, the Potency entry in the experiment with astro was “inactive”.
With `CO/N=C1\CN(c2nc3c(cc2F)c(=O)c(C(=O)O)cn3C2CC2)CC1CN` (stereo not drawn), the Potency result in the experiment with Es-2, with HeLa, with Hek293T, in the experiment on JEG-3, in the experiment on OV90 and with SKOV3 was “inactive” each time. Moreover, the Potency result with Tov-21-G and in the experiment on Tov112D was “inactive” each time. The activity, negative = cell killing is -0.703% in experiment [1] (setting [5]), -7.84% in [1] (setting [6]) and 13.8% in experiment [1] (setting [7]).
With `O=C1OC(c2ccc(O)cc2)(c2ccc(O)cc2)c2ccccc21`, the Potency result in the experiment with Es-2, in the experiment on HeLa, in the experiment on Hek293T, with JEG-3, in the experiment with PA-1 and with Tov-21-G was “inactive” throughout. Also, the Potency result with Tov112D is “inactive”. The Potency with OV90 is 28.2 µM (active). Also, the figures for the activity, negative = cell killing in [1] (setting [5]), in experiment [1] (setting [6]) and in [1] (setting [7]) were -16.9%, -16.2% and 2.26%, respectively. For the same compound, the max response in experiment [3] is 7.44% and -0.397%.
In the case of `O=S1(=O)c2cccc3cccc(c23)N1CCCN1CCN(c2ccc(F)cc2)CC1`, the Potency result in the experiment with Es-2, in the experiment with HeLa, in the experiment with Hek293T, with JEG-3, in the experiment on OV90 and with PA-1 was “inactive” each time. The Potency entry in the experiment on SKOV3, in the experiment on Tov-21-G, with Tov112D and in the experiment on astro was “inactive” each time. Besides, the activity, negative = cell killing in experiment [1] (setting [5]) is -28.9%. Moreover, the Potency in experiment [1] (tumour line A) was 12.6 µM (active).
With `CC(C)(C)NC(=O)[C@@H]1CN(Cc2cccnc2)CCN1C[C@@H](O)C[C@@H](Cc1ccccc1)C(=O)N[C@H]1c2ccccc2C[C@H]1O`, the Potency result with Es-2, in the experiment on HeLa, in the experiment with Hek293T, in the experiment with JEG-3, with OV90 and in the experiment on PA-1 was “inactive” in each case. Also, the Potency result with Tov-21-G and in the experiment on Tov112D was “inactive” throughout.
For `CC(=O)O[C@]1(C(C)=O)CC[C@H]2[C@@H]3C[C@H](C)C4=CC(=O)CC[C@]4(C)[C@H]3CC[C@@]21C`, the Potency result with Es-2, with HeLa, in the experiment with Hek293T, in the experiment on JEG-3, in the experiment on OV90 and with PA-1 was “inactive” each time. The Potency entry with SKOV3, in the experiment with Tov-21-G, in the experiment with Tov112D and with astro was “inactive” each time. For the same compound, in experiment [1] (setting [7]), the activity, negative = cell killing is -19.7%. In addition, in [1] (tumour line A), the Potency is 17.8 µM (active).
Consider `CCCN1CCCC[C@H]1C(=O)Nc1c(C)cccc1C`, for which the Potency result with Es-2, with HeLa, in the experiment with Hek293T, in the experiment with JEG-3, with OV90 and in the experiment with PA-1 was “inactive” each time. The Potency result with Tov-21-G, in the experiment on Tov112D and with astro was “inactive” throughout. In addition, the activity, negative = cell killing was -11.5% in [1] (setting [5]), -25.5% in experiment [1] (setting [6]) and -6.18% in experiment [1] (setting [7]). The Potency in [1] (tumour line A) was 35.5 µM (active).
Regarding `COc1ccc(C2C(=O)c3ccccc3C2=O)cc1`, the Potency entry with Es-2, in the experiment on HeLa, in the experiment with Hek293T, with JEG-3, in the experiment with OV90 and with PA-1 was “inactive” throughout. Moreover, the Potency entry with SKOV3, in the experiment with Tov-21-G, in the experiment on Tov112D and with astro was “inactive” in each case. Besides, the activity, negative = cell killing is -10.6% in experiment [1] (setting [5]), -14.2% in experiment [1] (setting [6]) and -5.24% in experiment [1] (setting [7]).
For the compound `CCCCCCc1ccc(O)cc1O`, the Potency entry in the experiment with Es-2, in the experiment on HeLa, with Hek293T, in the experiment on JEG-3, in the experiment on OV90 and with PA-1 was “inactive” each time. In addition, the Potency result with SKOV3, in the experiment with Tov-21-G and in the experiment with Tov112D was “inactive” in each case. The activity, negative = cell killing in experiment [1] (setting [5]) was -28.1%; in [1] (setting [7]) it was -19.2%. For the same compound, in experiment [1] (tumour line A), the Potency is 10 µM (active). For the same compound, the max response in experiment [3] was -4.98% and -0.286%. The outcome in experiment [4] was inactive.

For the origin of these results see PubChem BioAssay (NCATS).
